Each structure is given as a SMILES string. Among all 220,000 compounds or so, about 16,000 (7.3%) were called active. A call without a number means that no potency is given here. Roughly 25% stayed inconclusive and do not appear here. The call rests on the fitted dose curve; in most records, active means well fitted inhibition curve with a large enough effect (not every such curve was filed as active); inconclusive means small, poorly fitted or top-dose-only effect, or another doubt; inactive means no such curve, though single readings can be large or run the other way. For the sample, actives were picked, then their nearest neighbours and some compounds at random.

The source of these data is PubChem BioAssay AID1030 (National Center for Advancing Translational Sciences (NCATS), 2008).
Potency means the concentration at half of the fitted maximal effect.

The target in the experiment is Aldehyde dehydrogenase 1A1 (Homo sapiens) (UniProt P00352). Description: qHTS Assay for Inhibitors of Aldehyde Dehydrogenase 1 (ALDH1A1). Particulars: Purified ALDH1A1, NADH fluorescence, propionaldehyde substrate; series mostly up to 75.3 µM. For orientation: In qHTS, concentration-response curves come from the screen itself.
Sequence of Aldehyde dehydrogenase 1A1 (Homo sapiens) (P00352 whole entry, looked up): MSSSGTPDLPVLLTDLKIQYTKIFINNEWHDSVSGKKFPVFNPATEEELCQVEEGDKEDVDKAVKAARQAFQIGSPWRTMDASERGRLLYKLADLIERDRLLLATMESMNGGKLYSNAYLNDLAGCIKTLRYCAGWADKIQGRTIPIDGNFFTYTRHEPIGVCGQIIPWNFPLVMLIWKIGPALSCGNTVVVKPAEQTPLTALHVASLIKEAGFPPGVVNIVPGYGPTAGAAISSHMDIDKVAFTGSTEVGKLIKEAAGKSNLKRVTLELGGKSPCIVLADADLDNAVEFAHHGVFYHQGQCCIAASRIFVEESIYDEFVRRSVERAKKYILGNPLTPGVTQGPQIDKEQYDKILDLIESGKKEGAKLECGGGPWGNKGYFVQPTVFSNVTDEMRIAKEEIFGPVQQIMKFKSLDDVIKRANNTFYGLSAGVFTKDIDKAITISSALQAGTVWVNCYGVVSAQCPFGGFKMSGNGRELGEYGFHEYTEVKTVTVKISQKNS
For `O=C(Oc1ccc([N+](=O)[O-])cc1)c1ccc(Cl)c(S(=O)(=O)N2CCCCC2)c1`, the Potency was 12.6 µM (active).
For the compound `CC(=O)NC(NC(=S)Nc1c(C)n(C)n(-c2ccccc2)c1=O)C(Cl)(Cl)Cl` (configuration not stated), the Potency entry is “inactive”.
Regarding `CN1CCN(C(CNS(=O)(=O)c2cccs2)c2cccnc2)CC1` (configuration not stated), the Potency entry is “inactive”.
For `CCN(CC)S(=O)(=O)c1ccc(N(C)CCc2ccc(OC)c(OC)c2)nc1`, the Potency result is “inactive”.
For `CCOC(=O)CSC1=C(C#N)C(c2sccc2C)CC(=O)N1` (configuration not stated), the Potency entry is “inactive”.
As to `N=C1C(c2nc3ccccc3s2)=C(O)CN1NC(=O)c1ccc([N+](=O)[O-])cc1`, the Potency is 1.78 µM (active).
The value for `COc1ccc(S(=O)(=O)NCC2CCCN(C(=O)c3occc3C)C2)cc1` (configuration not stated) was 4.47 µM (active); that for `Cc1ccc(NC(=O)OCCNC(=O)c2ccncc2)cc1` was “inactive”.
As to `COc1ccc(/C=C2\SC(=S)N(CC(=O)NNC(=O)c3ccncc3)C2=O)cc1`, the Potency entry is “inactive”.
The value for `NC(=O)c1ccc(N2CCOCC2)nc1` was “inactive”; that for `O=c1[nH][nH]c(=O)c2cc(N3CCCC3)ccc12` was “inactive”.
As to `COc1ccc(OC)c(C(=O)c2ccc(C(=O)O)cc2)c1`, the Potency entry is “inactive”.
In the case of `O=C1CCCN1CCCNC(=S)Nc1ccc(F)c(Cl)c1`, the Potency result was “inactive”.
The result for `Cc1c(Cl)cccc1NC(=O)CSc1ccc(-c2cccnc2)nn1` reads “inactive”; that for `CC(C(=O)O)n1cnc2sc3c(c2c1=O)CCCC3` (configuration not stated), “inactive”; that for `Fc1ccc(Cn2nnnc2C(c2cccs2)N2CCCCCC2)cc1` (configuration not stated), 7.94 µM (active).
On to `O=[N+]([O-])c1cc([N+](=O)[O-])c2cccnc2c1O`, for which the Potency was 25.1 µM (active).
The result for `CCNC(=O)COC(=O)/C=C/c1c(C)nn(Cc2cccc(OC)c2)c1Cl` reads “inactive”; that for `COc1ccc(N2C(=O)C(CC(=O)Nc3ccc(F)cc3)N(CCc3cccs3)C2=O)cc1` (configuration not stated), “inactive”; that for `CCCCN1C(=O)c2ccc(C(=O)Nc3ccc(S(=O)(=O)N(C)C)cc3)cc2C1=O`, 1.78 µM (active).
The value for `O=C(CSc1ccccc1)Nc1ccc(C(=O)Nc2cccc(O)c2)cc1` was “inactive”.
The value for `O=S(=O)(Nc1ccccn1)c1cccc(S(=O)(=O)c2ccc(Cl)cc2)c1` was “inactive”; that for `COC(=O)Cc1ccc(NC(=S)NCc2ccccc2)cc1` was “inactive”.
Regarding `Cc1ccc(-c2csc(-c3cc(C)on3)n2)cc1`, the Potency entry is “inactive”.
On to `COc1cc(NC(=O)c2cccnc2SC)cc(OC)c1`, for which the Potency entry was “inactive”.
With `COc1ccc(C2C(C#N)=C(N)N(c3ncn[nH]3)C3=C2C(=O)CCC3)cc1` (configuration not stated), the Potency result is “inactive”.
`O=C(COc1cccc(F)c1)Oc1ccc(C(=O)c2ccccc2)cc1`: the Potency was 28.2 µM (active).
The result for `COc1ccc(CNC(=O)CN2CCC(n3nnc4cc(F)ccc43)CC2)cc1` reads “inactive”; that for `O=C1NC(c2cccc(Cl)c2)Nc2ccccc21` (configuration not stated), “inactive”; that for `Cc1cc(O)c(NC(=O)c2ccc(C)c([N+](=O)[O-])c2)cc1C`, “inactive”.
For `Cc1noc(C)c1/C=N/Nc1ccc2ccccc2n1`, the Potency entry is “inactive”.
As for `Cc1ccc(S(=O)(=O)N2CCC(C(=O)NCC3CCCO3)CC2)cc1` (configuration not stated), the Potency entry was “inactive”.
On to `Cc1ccccc1CS(=O)(=O)CC1(O)CCN(C(=O)c2cccc(C(F)(F)F)c2)CC1`, for which the Potency entry was “inactive”.
The value for `Cc1ccc(S(=O)(=O)NC(=O)Nc2nc(-c3ccc(F)c(F)c3)cs2)cc1` was “inactive”; that for `Cc1[nH]c(=O)c(C(=O)/C=C/c2ccccc2)c2c1CCCC2` was “inactive”.
The value for `CSc1nc2ccccc2c(=O)n1Cc1ccc(F)cc1` was “inactive”; that for `CCOC(=O)C1=C(NC(=S)NC(=O)c2ccccc2)c2ccccc2CC1(C)C` was 20 µM (active); that for `O=S(=O)(Cc1ccccc1)c1nc2ccccc2n1Cc1ccccn1` was “inactive”.
The value for `O=C(CNCc1ccc(Cl)cc1)Nc1cccc(C(=O)O)c1` was “inactive”; that for `COc1ccc2ccccc2c1CNc1nnnn1C` was “inactive”.
`Cc1nn(Cc2ccccc2)c2c1C(c1ccccc1)C(C#N)=C(N)O2` (configuration not stated): the Potency was 7.08 µM (active).
For `COC(=O)CCC(=O)N1CCCC(CO)(Cc2ccccc2)C1` (configuration not stated), the Potency entry was “inactive”.
The result for `N#Cc1c(NC(=O)CCCl)sc2c1CCCCC2` reads “inactive”; that for `O=C(CCNC(=O)Cn1ccc2ccccc2c1=O)NCCC1=CCCCC1`, “inactive”; that for `Cc1ccc(Cl)cc1NC(=O)C1CCN(S(C)(=O)=O)CC1`, “inactive”.
As to `CCCCC(CC)CNC(=O)C(=O)C1C(=O)Nc2ccccc21` (configuration not stated), the Potency is 2 µM (active).
With `O=C(N1CCCC1)C12CC3CC(C1)CC(C(=O)N1CCCC1)(C3)C2`, the Potency result is “inactive”.
On to `CC(=O)c1ccc(NC(=O)N[C@@H](Cc2ccccc2)C(=O)O)cc1`, for which the Potency result is “inactive”.
In the case of `CN(C)CCCN1C(=O)CSC1c1ccc([N+](=O)[O-])cc1` (configuration not stated), the Potency entry was “inactive”.
For `Cc1ccc(-n2c(C)cc(/C=C(\C#N)C(=O)NCC3CCCO3)c2C)cc1` (configuration not stated), the Potency was 3.16 µM (active).
The value for `Cc1ccc(S(=O)(=O)N(C)C)cc1NC(=O)COC(=O)C1COc2ccccc2O1` (configuration not stated) was “inactive”.
The result for `CCOc1cccc(/C=N/NC(=S)NCCN2CCOCC2)c1O` reads “inactive”; that for `O=C(N/N=C/c1ccccn1)c1cccnc1`, “inactive”; that for `O=C(O)C1C2CC2CN1C(=O)c1ccc(Cl)cc1Cl` (configuration not stated), “inactive”.
With `Cc1ccc2c(Cl)c(C(=O)Nc3nn[nH]n3)sc2c1`, the Potency entry is “inactive”.
The result for `CCC(C)NC(=O)C1c2ccccc2Oc2ccccc21` (configuration not stated) reads “inactive”; that for `COc1ccc(CN(C)C(=S)Nc2ccc(Cl)cc2Cl)cc1`, “inactive”.
For the compound `O=C(Cc1cccc2ccccc12)NCCC1=CCCCC1`, the Potency result is “inactive”.
With `O=C(NCC1COc2ccccc2O1)C1(c2ccccc2)CCCC1` (configuration not stated), the Potency entry was “inactive”.
The value for `CC(C(=O)N=Nc1c(O)n(C)c2ccc(Br)cc12)n1cnc2ccccc2c1=O` (configuration not stated) was “inactive”; that for `CC(C)c1ccc(N2CCN(C(=O)c3ccccc3NC(=O)/C=C(\C(=O)O)c3ccccc3)CC2)cc1` was 22.4 µM (active).
For `CCCCOC(=O)c1ccc(N2C(=O)CC(N3CCN(C/C=C/c4ccccc4)CC3)C2=O)cc1` (configuration not stated), the Potency was 12.6 µM (active).
Take `COC(=O)c1cn(C(=O)c2ccc(Cl)cc2)c2ccccc12`: the Potency result was “inactive”.
The value for `CN(C)C(=O)c1nc2ccc(Cl)cn2c1CN1CCN(c2ncccn2)CC1` was “inactive”.
Regarding `Cc1ccc(C(=O)C(=S)N2CCOCC2)cc1`, the Potency entry is “inactive”.
Consider `COc1cc(/C=N/N=C(\N)c2nonc2N)cc(OC)c1OC`, for which the Potency result is “inactive”.
The value for `O=C(CN(Cc1ccccc1)C(=O)c1ccc2c(c1)OCCO2)NCc1ccc2c(c1)OCO2` was 0.631 µM (active).
